The values below come from the OligoGym collection.
Also: reference of the scale not given here.

One experiment has as its target SMC5. Put plainly: pooled miR-30 sensor sort-seq; sequence = guide strand. Particulars: shRNA.
As for TTTATTGTCACGAACCTCTTTG, the sensor-assay potency score (higher = more potent) was -0.041.

In the case of TATAAATCTGTTTTAATCGGGT, the sensor-assay potency score (higher = more potent) is -0.0428.

TTGATTTCATCAACTACTCTGA: the sensor-assay potency score (higher = more potent) came to 0.124.

A further experiment addresses SMCP. Described as above. Particulars: shRNA.
Consider TAAGGGGTGAGACTTCAGGCTT, for which the sensor-assay potency score (higher = more potent) was -0.603.

For TTGTCCTGAGTTTGCGGTGAGT, the sensor-assay potency score (higher = more potent) was -1.27.

On to TTGGTCTCCAAACCACAGCACC, for which the sensor-assay potency score (higher = more potent) was -1.3.

Turning to TTGTGTTTTGGTGGGCAGCATT, the sensor-assay potency score (higher = more potent) is -1.54.

As for TTTGCTGGGCAGCATTTACTGT, the sensor-assay potency score (higher = more potent) was -0.976.

TTGATTGCCTTTTGACTGGCAG showed a sensor-assay potency score (higher = more potent) of 0.000564.

In the case of TTTGGTGGGCAGCATTGACTGC, the sensor-assay potency score (higher = more potent) was -0.712.

TCTAAACACAGGTCTAGCCTGA showed a sensor-assay potency score (higher = more potent) of 0.141.

TTTTGACTGGCAGCACTGGTTC: the sensor-assay potency score (higher = more potent) is -0.818.

TTTGCGGTGAGTTGGGCTCAGA: the sensor-assay potency score (higher = more potent) is -1.18.

In the case of TGACTGGCAGCACTGGTTCTGC, the sensor-assay potency score (higher = more potent) is -1.04.

With TTGGTGGGCAGCATTGACTGCC, the sensor-assay potency score (higher = more potent) is -0.359.

For a further experiment, the target named is SMCR7L. The experiment is described as above. Particulars: shRNA.
TACATTGCAATAAATACTGCAA came in with a sensor-assay potency score (higher = more potent) of 0.27.

On to TTGTCTGTCTGACCCCTGCAGC, for which the sensor-assay potency score (higher = more potent) is -0.951.

For TGACTTCTTCAAGTCTACCTGG, the sensor-assay potency score (higher = more potent) was -0.253.

For the sequence TAAGTAGCTGATAAGTCCCCTC, the sensor-assay potency score (higher = more potent) was -0.665.

AAACATGCTATCACAGCTCTTC: the sensor-assay potency score (higher = more potent) came to 0.268.

Take TTGCTCTAAGGCCACATCCTAG: the sensor-assay potency score (higher = more potent) is -1.5.

TTGCATTCAGCTTATCCTGTGT showed a sensor-assay potency score (higher = more potent) of 0.0334.

Regarding TATGTCCACAGCAGCTTGCTTG, the sensor-assay potency score (higher = more potent) was -1.35.

On to TTAAACATTCCTCCCCACCTTC, for which the sensor-assay potency score (higher = more potent) was -0.361.

On to TAGCCAAGTGTATCTAACGGAG, for which the sensor-assay potency score (higher = more potent) is -1.24.

With TTCTCCTGCAGGGACATGCGGA, the sensor-assay potency score (higher = more potent) is -1.36.

Turning to TTCTACTCCAGGAACCGTGGTC, the sensor-assay potency score (higher = more potent) was determined as 0.223.

The next experiment concerns the target SMYD2. The description is as above. Particulars: shRNA.
For the sequence TTATCCTTGTCCTTGGTGGTAC, the sensor-assay potency score (higher = more potent) was -0.716.

As to TACAGCTCTGACTTCTGCCAGG, the sensor-assay potency score (higher = more potent) is -0.948.

With TTAAGGTTTCTGAACTAAGTGT, the sensor-assay potency score (higher = more potent) is -0.419.

Take TTTGCCGTGAGCTACTTCCATG: the sensor-assay potency score (higher = more potent) was -1.61.

Take TAACATATGAAACCATGCCATT: the sensor-assay potency score (higher = more potent) is -1.62.

With TAGTCTTACAGTCTCCGAGGGA, the sensor-assay potency score (higher = more potent) is -0.703.

Sequence TAGGTCACAATGACATTGGGGC yielded a sensor-assay potency score (higher = more potent) of 0.446.

For the sequence TTGACCGTGAGCACGTAGGCAT, the sensor-assay potency score (higher = more potent) was -0.166.

TTTTCTGTCCATATTGCAGGGC: the sensor-assay potency score (higher = more potent) is -0.2.

Regarding TACAGGAGATCAATATAGCTGG, the sensor-assay potency score (higher = more potent) was -0.203.

Consider TTACTGTCCTCAAACACAGAGC, for which the sensor-assay potency score (higher = more potent) is -0.927.

Take TTAACCGGTCATTTCTATCTTC: the sensor-assay potency score (higher = more potent) worked out at 0.511.
